Measurements as given in PubChem BioAssay (Tox21).
Values joined by “and” are separate entries in the source; they are usually repeats but may differ in a detail not shown here. Identical values can stand only once. Records with an inconclusive call do not appear. Some compounds were tested as several samples or in several runs, with calls that do not always agree. Active and inactive are the calls of the source. Unless noted, the call rests on the fitted dose curve.

Key:
[1] = qHTS assay to identify small molecule antagonists of the vitamin D receptor (VDR) signaling pathway - cell viability counter screen (AID 743225; active means well fitted curve in the direction sought with a large enough effect in the repeat runs; an effect the other way counts as inactive or inconclusive; further: on the % scale 0 is the no-effect control and ±100 the full control effect; nearly all actives have a fitted effect of over 50% in size)
In short: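 HEK293T VDR-bla; cpd + 1a,25-(OH)2D3 3 nM final, 16 h 37C/5% CO2; B/G FRET substrate 2 h RT; then CellTiter-Glo 30 min RT, luminescence.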

[2] = qHTS assay to identify small molecule agonists of the NFkB signaling pathway (AID 1159509; active means well fitted curve in the direction sought with a large enough effect in the signal ratio in the repeat runs, not every such curve was filed as active; the % refers to the signal ratio; further: series mostly up to about 61 µM; on the % scale 0 is the no-effect control and ±100 the full control effect)
In short: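 ME-180 NFkB-bla, 2,000 cells/well, overnight plating; cpd pinned in DMSO, 5 h 37 C; B/G FRET substrate 1.5 h RT; ex 405, em 460/530 nm.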

[3] = qHTS assay to identify small molecule agonists of the NFkB signaling pathway - cell viability counter screen (AID 1159515); further: series mostly up to about 61 µM; on the % scale 0 is the no-effect control and ±100 the full control effect; nearly all actives have a fitted effect of over 55% in size
In short: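 5 hr compound treatment of NFkB-bla ME-180 cells (2,000/well, seeded overnight beforehand), followed by reporter substrate for 1.5 hr. CellTiter-Glo added afterward; luminescence after 30 min RT.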

[4] = qHTS assay to identify small molecule agonists of the endoplasmic reticulum stress response signaling pathway - cell viability counter screen (AID 1159517);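 further: HeLa cells carrying an ER stress response element beta-lactamase reporter; series mostly up to about 61 µM; on the % scale 0 is the no-effect control and ±100 the full control effect; nearly all actives have a fitted effect of over 50% in size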
In short: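 ESRE-bla HeLa cells, 1,500 per well, seeded overnight then treated with compounds for 5 hr at 37 C. After the beta-lactamase read, viability in the same wells is measured by CellTiter-Glo luminescence after 30 min at room temperature.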

[5] = qHTS assay to identify small molecule antagonists of the retinoid-related orphan receptor gamma (ROR-gamma) signaling pathway - cell viability counter screen (AID 1159520; active means well fitted curve in the direction sought with a large enough effect in the repeat runs; an effect the other way counts as inactive or inconclusive; further: on the % scale 0 is the no-effect control and ±100 the full control effect; nearly all actives have a fitted effect of over 50% in size)
In short: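 Tet-on ROR gamma CHO cells were given compounds for 2 hr, then doxycycline hyclate at 1 uM final, and incubated 16 hr at 37 C. Viability was measured as ATP content by CellTiter-Glo luminescence.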

[6] = molecular target: Nuclear receptor ROR-gamma (Homo sapiens) (UniProt P51449); assay: qHTS assay to identify small molecule antagonists of the retinoid-related orphan receptor gamma (ROR-gamma) signaling pathway (AID 1159521; active means well fitted curve in the direction sought with a large enough effect in the repeat runs; an effect the other way counts as inactive or inconclusive; further: nearly all actives have a fitted effect of over 50% in size; further: potency means the concentration at half of the fitted maximal effect)
In short: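 Cells were plated, rested 4 h at 37 C, exposed to compounds for 2 h, then given 1 uM final doxycycline hyclate to induce RORγ expression. After 16 h, ONE-Glo luminescence from the ROR response element reporter was measured.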

[7] = qHTS assay to identify small molecule agonists of the AP-1 signaling pathway - cell viability counter screen (AID 1159525); further: nearly all actives have a fitted effect of over 55% in size
In short: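 AP-1-bla ME-180 cells in Opti-MEM with 0.5% dialyzed FBS, compound exposure 5 h at 37 C in 15-point titration. Viability read in the same wells as ATP content by CellTiter-Glo luminescence, normalised to tetra-n-octylammonium bromide and DMSO controls.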

[8] = qHTS assay to identify small molecule agonists of the AP-1 signaling pathway (AID 1159526); further: potency means the concentration at half of the fitted maximal effect; on activation: on the % scale 0 is the no-effect control and ±100 the full control effect
[9] = molecular target: Retinoic acid receptor RXR-alpha (Homo sapiens) (UniProt P19793); assay: qHTS assay to identify small molecule agonists of the RXR signaling pathway (AID 1159527); further: nearly all actives have a fitted effect of over 35% in size; further: potency means the concentration at half of the fitted maximal effect; on activation: on the % scale 0 is the no-effect control and ±100 the full control effect
In short: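 Cells plated at 2,000/well, rested 5 hr at 37 C, pin-dosed with DMSO compound solutions, incubated 16 hr, then loaded with B/G FRET substrate for 2 hr at RT before dual-emission fluorescence reading.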

[10] = qHTS assay to identify small molecule agonists of the endoplasmic reticulum stress response signaling pathway (AID 1159516; active means well fitted activation curve with a large enough effect in the signal ratio in the repeat runs, not every such curve was filed as active; the % refers to the signal ratio; further: on the % scale 0 is the no-effect control and ±100 the full control effect)
In short: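 Reporter HeLa cells (ESRE-beta-lactamase) underwent 5 hr compound incubation at 37 C and 5% CO2 in quantitative HTS format. Detection followed 2 hr of FRET substrate loading at room temperature.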

Chain of Retinoic acid receptor RXR-alpha (Homo sapiens) (P19793 whole entry, looked up): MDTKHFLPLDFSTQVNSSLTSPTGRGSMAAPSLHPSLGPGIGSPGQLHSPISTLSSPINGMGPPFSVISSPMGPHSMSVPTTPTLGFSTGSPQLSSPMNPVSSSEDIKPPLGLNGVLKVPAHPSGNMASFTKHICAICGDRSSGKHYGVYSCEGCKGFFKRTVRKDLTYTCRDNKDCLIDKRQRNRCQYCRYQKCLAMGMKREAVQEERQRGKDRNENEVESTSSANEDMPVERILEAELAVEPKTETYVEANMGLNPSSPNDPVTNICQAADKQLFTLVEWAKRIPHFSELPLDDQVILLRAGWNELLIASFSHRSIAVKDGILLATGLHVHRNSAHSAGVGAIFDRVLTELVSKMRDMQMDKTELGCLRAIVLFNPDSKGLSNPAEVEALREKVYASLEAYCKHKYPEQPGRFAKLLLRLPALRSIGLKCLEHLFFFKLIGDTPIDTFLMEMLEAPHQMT

CC(C)c1cccc(C(C)C)c1
inactive: outcome [1] | outcome [2] | outcome [3] | Potency [4] | outcome [5] | Potency [6] | outcome [7] | Potency [8] | Potency [9]

O=C(O)c1cc2ccccc2cc1O
inactive: outcome [1] | outcome [2] | outcome [3] | Potency [4] | outcome [5] | Potency [6] | outcome [7] | Potency [8] | Potency [9]

CC(C)(C)c1cc(Cc2cc(C(C)(C)C)c(O)c(C(C)(C)C)c2)cc(C(C)(C)C)c1O
inactive: outcome [1] | outcome [2] | outcome [3] | Potency [4] | outcome [5] | Potency [6] | outcome [7] | Potency [8] | Potency [9]

CN(C)CCOC(=O)COc1ccc(Cl)cc1
inactive: outcome [1] | outcome [2] | outcome [3] | Potency [4] | outcome [5] | Potency [6] | outcome [7] | Potency [8] | Potency [9]

CCCCCC(=O)O
inactive: outcome [1] | outcome [2] | outcome [3] | Potency [4] | outcome [5] | Potency [6] | outcome [7] | Potency [8] | Potency [9]

CC(CCO)CC(C)(C)C (stereo unspecified)
inactive: outcome [1] | outcome [2] | outcome [3] | Potency [4] | outcome [5] | Potency [6] | outcome [7] | Potency [8] | Potency [9]

C=CCc1ccc(OC)c(OC)c1
inactive: outcome [1] | outcome [2] | outcome [3] | Potency [4] | Potency [6] | outcome [7] | Potency [8]
inactive and 7.76 µM (active): Potency [9]

CN(C)c1ccc(O)c2c1C[C@H]1C[C@H]3[C@H](N(C)C)C(=O)C(C(N)=O)=C(O)[C@@]3(O)C(=O)C1=C2O
inactive: outcome [1] | outcome [2] | outcome [3] | Potency [4] | outcome [7] | Potency [8] | Potency [9]
active: Potency [6] 21.7 µM and 26.6 µM

Cc1ccc(C(C)C)c(O)c1
inactive: outcome [1] | outcome [2] | outcome [3] | Potency [4] | Potency [6] | outcome [7] | Potency [8] | Potency [9]

O=c1[nH]cnc2[nH]ncc12
inactive: outcome [1] | outcome [2] | outcome [3] | outcome [10] | Potency [4] | Potency [6] | outcome [7] | Potency [8] | Potency [9]

COc1ccc(C)cc1N
inactive: outcome [1] | outcome [2] | outcome [3] | Potency [4] | Potency [6] | outcome [7] | Potency [8] | Potency [9]

Cc1ccc([N+](=O)[O-])cc1S(=O)(=O)O
inactive: outcome [1] | outcome [2] | outcome [10] | Potency [4] | outcome [5] | Potency [6] | outcome [7] | Potency [8] | Potency [9]

O=C(OCC1CCC2OC2C1)C1CCC2OC2C1 (stereo unspecified)
inactive: outcome [1] | outcome [2] | Potency [4] | outcome [5] | Potency [6] | outcome [7] | Potency [8] | Potency [9]

O=C1c2ccccc2CCc2ccccc21
inactive: outcome [1] | outcome [2] | outcome [10] | Potency [4] | outcome [5] | Potency [6] | outcome [7] | Potency [9]
active: Potency [8] 35.4 µM and 23.9 µM

Nc1ccc(Cl)c(N)c1
inactive: outcome [1] | outcome [2] | Potency [4] | Potency [6] | outcome [7] | Potency [8] | Potency [9]

CCc1ccccc1CC
inactive: viability change, negative = cytotoxic [1] 4.82% [at 15.1 µM] | outcome [2] | Potency [4] | outcome [5] | Potency [6] | outcome [7] | Potency [8] | Potency [9]
